Laboratory results as given in PubChem BioAssay (Tox21).
Records with an inconclusive call do not appear. Calls of active or inactive are those of the source. Unless noted, calls follow the shape of the dose curve; as a rule, active = well fitted curve in the direction sought with a large enough effect in the repeat runs; inconclusive = weak or mixed curves; inactive = no such curve, though single readings can be large; an effect the other way counts as inactive or inconclusive.

Columns and labels:
[1] = qHTS assay for small molecule agonists of the p53 signaling pathway (AID 651631; calls by dose curve; also: nearly all actives have a fitted effect of over 15% in size)
In short: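 Quantitative high-throughput format: 4,000 p53RE-bla HCT-116 cells/well, 5 h pre-incubation, 16 h compound exposure at 37 °C, 2 h room-temperature substrate step, fluorescence intensity measured.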

[2] = qHTS assay for small molecules that induce genotoxicity in human embryonic kidney cells expressing luciferase-tagged ATAD5 (AID 651632); also: nearly all actives have a fitted effect of over 15% in size
In short: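 Quantitative HTS in HEK293T expressing luciferase-tagged ATAD5, whose levels rise upon DNA damage. Exposure ran 16 hr at 37C and 5% CO2, with luminescence read 30 min after Amplite addition at room temperature.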

[3] = qHTS assay for small molecule agonists of the p53 signaling pathway - cell viability (AID 651633; calls by dose curve;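 also: p53RE-bla HCT reporter cells with a stable beta-lactamase p53 reporter; series mostly up to about 83 µM; nearly all actives have a fitted effect of over 30% in size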)
In short: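 Viability counter-read: CellTiter-Glo luminescence (30 min, room temperature) in the same p53RE-bla plates. These plates had been exposed to compounds for 16 h at 37 C.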

[4] = qHTS assay for small molecules that induce genotoxicity in human embryonic kidney cells expressing luciferase-tagged ATAD5 - cell viability (AID 651634; calls by dose curve; also: nearly all actives have a fitted effect of over 25% in size)
In short: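 After 15.5 hr incubation with compound at 37C, 5% CO2, HEK293T ATAD5-luciferase cells received CellTiter-Fluor reagent; fluorescence intensity was quantified following 30 min at 37C.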

[5] = qHTS assay for small molecule disruptors of the mitochondrial membrane potential - cell viability (AID 720634; calls by dose curve;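 also: human HepG2 liver cancer cells; series mostly up to about 83 µM; nearly all actives have a fitted effect of over 20% in size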)
In short: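 ATP-based luminescent viability readout (CellTiter-Glo, 30 min, room temperature) in HepG2 cells multiplexed with the m-MPI membrane potential dye; compound exposure lasted 1 hr at 37 C.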

[6] = qHTS assay for small molecule disruptors of the mitochondrial membrane potential (AID 720635)
In short: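 Mitochondrial membrane potential tracked with Mito-MPS dye, red aggregates (ex 540/em 590 nm) against green monomers (ex 490/em 535 nm). Compound treatment 1 hr at 37C, dye 30 min in HepG2.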

[7] = qHTS assay to test for compound auto fluorescence at 535 nm (green) in HepG2 cells (AID 720675)
[8] = qHTS assay to test for compound auto fluorescence at 460 nm (blue) in HEK293 cells (AID 720678)
In short: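 HEK293 cells (2,000/well, medium with 10% dialyzed FBS) attached 4-5 hr, then exposed to compound overnight at 37C, 5% CO2. Blue fluorescence read at 405/460 nm, with triamterene as reference fluorophore.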

[9] = qHTS assay to test for compound auto fluorescence at 590 nm (red) in HEK293 cells (AID 720679)
In short: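 HEK293 cells (2,000/well, 10% dialyzed FBS) attached 4-5 hr, then dosed with compound or DMSO and incubated overnight at 37C, 5% CO2. Red fluorescence read at 540/590 nm, Rose Bengal sodium as reference fluorophore.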

[10] = qHTS assay to test for compound auto fluorescence at 535 nm (green) in HEK293 cells (AID 720680)
[11] = qHTS assay to test for compound auto fluorescence at 460 nm (blue) in HEK293 cell free culture (AID 720681)
In short: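 Blue fluorescence (Ex 405/Em 460 nm, triamterene-equivalent) was read immediately after pin transfer of compound or DMSO into medium (DMEM, 10% FBS) without cells.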

[12] = qHTS assay to test for compound auto fluorescence at 535 nm (green) in HEK293 cell free culture (AID 720682)
In short: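 Measurement is a direct plate read of green fluorescence (485 nm in, 535 nm out) after compound addition to serum-supplemented DMEM lacking cells, with fluorescein used to express intensities.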

[13] = qHTS assay to test for compound auto fluorescence at 590 nm (red) in HEK293 cell free culture (AID 720683)
In short: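 Red-channel autofluorescence of compounds in culture medium (DMEM, 10% FBS), no cells, measured at 540/590 nm. Rose Bengal sodium is the reference fluorophore for equivalence.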

[14] = qHTS assay to test for compound auto fluorescence at 460 nm (blue) in HepG2 cell free culture (AID 720685)
In short: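 Cell-free plates of MEM plus 10% FBS received 23 nL compound or DMSO vehicle; blue-channel (405/460 nm) intensity scored against triamterene as reference fluorophore.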

[15] = qHTS assay to test for compound auto fluorescence at 535 nm (green) in HepG2 cell free culture (AID 720686)
[16] = qHTS assay to test for compound auto fluorescence at 460 nm (blue) in HepG2 cells (AID 720687)
In short: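 Blue-channel autofluorescence (Ex/Em 405/460 nm, triamterene-equivalent) was measured after 1 hr compound exposure at 37 C, 5% CO2. Cells were HepG2, plated overnight at 37 C in MEM plus 10% FBS.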

[17] = qHTS assay to test for compound auto fluorescence at 590 nm (red) in HepG2 cells (AID 720674)
In short: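 1 hr compound incubation on HepG2 cells, 37 C, 5% CO2; plate read ex 540 nm / em 590 nm; intensities reported as Rose Bengal sodium equivalents.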

[18] = qHTS assay to test for compound auto fluorescence at 590 nm (red) in HepG2 cell free culture (AID 720684)
In short: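 Cell-free; medium MEM + 10% FBS; compound or DMSO added by pintool; read Ex 540/Em 590 nm; Rose Bengal sodium as red reference fluorophore.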

[19] = target: Glucocorticoid receptor (Homo sapiens) (UniProt P04150); assay: qHTS assay to identify small molecule agonists of the glucocorticoid receptor (GR) signaling pathway (AID 720691; active = well fitted activation curve with a large enough effect in the signal ratio in the repeat runs, not every such curve was filed as active; the % refers to the signal ratio)
In short: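 Cells: GR-bla HeLa, endogenous GR with stably integrated GRE-beta-lactamase reporter. Treatment 18 h, 37 C, compounds delivered in DMSO. Detection via LiveBLAzer B/G FRET substrate, 2 h RT, fluorescence intensity.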

Measured: Potency

Glucocorticoid receptor (Homo sapiens), sequence (P04150 whole entry, looked up): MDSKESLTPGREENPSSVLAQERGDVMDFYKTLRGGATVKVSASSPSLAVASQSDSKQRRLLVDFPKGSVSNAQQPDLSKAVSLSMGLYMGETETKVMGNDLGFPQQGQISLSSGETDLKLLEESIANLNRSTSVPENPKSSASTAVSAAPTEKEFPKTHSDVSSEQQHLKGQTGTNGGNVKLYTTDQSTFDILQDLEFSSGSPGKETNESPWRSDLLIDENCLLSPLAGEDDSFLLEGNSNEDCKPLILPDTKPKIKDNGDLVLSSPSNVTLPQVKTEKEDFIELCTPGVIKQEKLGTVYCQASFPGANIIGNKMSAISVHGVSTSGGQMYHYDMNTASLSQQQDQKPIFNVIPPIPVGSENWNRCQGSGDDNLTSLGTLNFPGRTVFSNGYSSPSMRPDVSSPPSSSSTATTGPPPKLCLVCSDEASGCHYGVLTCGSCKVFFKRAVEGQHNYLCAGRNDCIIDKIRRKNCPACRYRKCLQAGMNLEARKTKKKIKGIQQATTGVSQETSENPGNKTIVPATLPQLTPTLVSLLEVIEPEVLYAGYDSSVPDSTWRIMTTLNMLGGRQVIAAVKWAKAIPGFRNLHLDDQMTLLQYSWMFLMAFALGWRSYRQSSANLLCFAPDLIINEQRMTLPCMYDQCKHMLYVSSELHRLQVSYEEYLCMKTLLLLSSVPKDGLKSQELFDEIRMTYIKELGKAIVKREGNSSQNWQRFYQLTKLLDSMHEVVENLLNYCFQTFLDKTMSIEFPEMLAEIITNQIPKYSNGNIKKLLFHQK

CCCCCCCCN
not listed: [17] | [18] | [19]
inactive: all other assays above

CCn1cc(C(=O)O)c(=O)c2cc(F)c(N3CCNCC3)cc21
not listed: [6]
inactive: all other assays above

C=C(C)CCCC(C)CCO (stereo not given)
not listed: [6] | [19]
inactive: all other assays above

CCCCCC[C@@H](O)C/C=C\CCCCCCCC(=O)OCC(O)CO (stereo not given in full)
not listed: [6] | [17] | [19]
inactive: all other assays above

CCC(=O)OC
not listed: [6] | [16] | [17]
inactive: all other assays above

COc1ccccc1Oc1c(NS(=O)(=O)c2ccc(C(C)(C)C)cc2)nc(-c2ncccn2)nc1OCCO
not listed: [6] | [10] | [19]
inactive: all other assays above

O=C1NC(=O)c2cc([N+](=O)[O-])ccc21
not listed: [6] | [8] | [19]
inactive: all other assays above
